Assay outcomes from PubChem.
This excerpt belongs to a sample that is enriched for hits.
PGK inhibitor = qHTS Assay to Find Inhibitors of Phosphoglycerate Kinase. Phosphoglycerate kinase, glycosomal (Trypanosoma brucei brucei), P07378. PGK/GAPDH coupled, Kinase-Glo luminescence, 60 min. Potency, µM (highest dose often 57.5 µM), for the others: top-dose activity change, negative = inhibition, most hits filed as inhibitors. 380,000 tested, 0.043% active; note: potency is the fitted concentration of half-maximal effect; nearly all actives have a fitted effect of over 60% in size
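Recombinant glycosomal PGK reaction used 1,3-bisphosphoglycerate generated in-well by GAPDH (100nM final) in 100mM TEA pH 7.6, 5mM MgCl2, 0.01% Tween-20. After 60 minutes at room temperature, ATP was read by Kinase-Glo Plus luminescence end-point.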
Tb PFK inh = qHTS Assay to Find Inhibitors of T. brucei phosphofructokinase | ATP-dependent 6-phosphofructokinase (Trypanosoma brucei brucei), O15648 | T. brucei PFK, ADP-Glo luminescence | Potency, µM (highest dose often 57.5 µM), without a hit: top-dose activity, negative = inhibition, hits mostly inhibitors | 330,000 tested, 0.17% active | AID 485367, 2010;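 note: potency is the fitted concentration of half-maximal effect; 0% = uninhibited 1x PFK enzyme wells and -100% = no-enzyme wells; nearly all actives have a fitted effect of over 60% in size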
Target sequence (O15648 whole entry, looked up): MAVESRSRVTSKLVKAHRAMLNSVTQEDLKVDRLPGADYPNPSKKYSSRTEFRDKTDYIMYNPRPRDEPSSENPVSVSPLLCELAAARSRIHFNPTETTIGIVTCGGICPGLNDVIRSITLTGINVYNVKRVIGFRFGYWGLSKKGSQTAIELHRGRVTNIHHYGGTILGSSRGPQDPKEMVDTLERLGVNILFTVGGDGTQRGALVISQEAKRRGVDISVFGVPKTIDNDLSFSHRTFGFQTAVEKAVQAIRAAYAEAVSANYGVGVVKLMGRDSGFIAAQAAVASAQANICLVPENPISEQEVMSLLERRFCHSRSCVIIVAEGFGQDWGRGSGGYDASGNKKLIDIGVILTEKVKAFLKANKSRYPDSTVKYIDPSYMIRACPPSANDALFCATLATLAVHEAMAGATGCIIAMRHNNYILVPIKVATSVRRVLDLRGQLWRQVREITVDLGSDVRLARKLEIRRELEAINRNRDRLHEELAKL
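ADP-Glo luminescence quantified ADP after 45 min at room temperature, with 1.25 nM T. brucei PFK, 0.1 mM ATP and 0.5 mM fructose-6-phosphate in pH 8.0 TEA buffer. qHTS titrations up to 57 µM; curves classified by quality.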
Pin1 inhibitor = qHTS Assay to Find Inhibitors of Pin1; Pin1 FP peptide displacement, HiFluor488, 10 min; Potency, µM (series often up to 115 µM), for the others: top-dose activity, negative = inhibition, usual class: inhibitors; 390,000 tested, 0.009% active; AID 504891, 2011; active = well fitted inhibition curve with a large enough effect in the polarisation, with a control signal flat, not every such curve was filed as active; inconclusive = small, poorly fitted or top-dose-only effect, or effect the other way, or a change in a side signal; inactive = no such curve, though single readings can be large or run the other way; the % refers to the polarisation; note: potency is the fitted concentration of half-maximal effect
Target sequence (Q13526 whole entry, looked up): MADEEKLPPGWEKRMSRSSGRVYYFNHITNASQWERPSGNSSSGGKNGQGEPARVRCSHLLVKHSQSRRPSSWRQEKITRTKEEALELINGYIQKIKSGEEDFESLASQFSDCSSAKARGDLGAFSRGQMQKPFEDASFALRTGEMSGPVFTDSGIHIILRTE
PI5P4Ka inh = qHTS for Inhibitors of phosphatidylinositol 5-phosphate 4-kinase (PI5P4K); 330,000 tested, 1.2% active; max response, %; AID 652105, 2013; Phosphatidylinositol 5-phosphate 4-kinase type-2 alpha (Homo sapiens), P48426; PI5P4Kalpha enzyme, ADP-Glo luminescence, 60 min; active compounds read low; active = max response of -50% or lower; inconclusive = between -30% and -50%; inactive = -30% or higher; note: value at the top dose of about 77 µM
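Controls without substrate or without enzyme flank wells where PI5P4Kalpha converts substrate using 5 microM ATP (final). Incubation lasts 60 minutes at room temperature; ADP formed is read by ADP-Glo luminescence.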
PI4K2A block = qHTS for small molecular inhibitors of PI4K2A; AID 1346378, 2018; Phosphatidylinositol 4-kinase type 2-alpha (Homo sapiens), Q9BTU6; purified PI4K2A, ADP-Glo luminescence, 1 h; active compounds read low; activity change, negative = inhibition, % at 76.9 µM; 420,000 tested, 0.13% active; in the data active = activity change below about -50%; inconclusive = mostly about -30% to -49%;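 note: -100% = wells without enzyme as full effect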
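Compounds are screened against recombinant PI4K2A using PI as substrate and ATP, the latter dispensed at 300 microM. Reactions run one hour at ambient temperature before ADP-Glo detection; full inhibition defined by wells lacking enzyme.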
ADP-Glo interf = qHTS for Inhibitors of PI5P4K: ADP-Glo counter assay; shares compounds with PI5P4Ka inh; ADP-Glo detection counter-screen, luciferase luminescence, no enzyme; Potency, µM (top dose mostly 76.9 µM), without a hit: at the highest dose activity change, negative = inhibition, hits mostly inhibitors; 1,100 tested, under 10 active
* = called active by the depositor; i = inactive; ? = inconclusive; . = no result shown. Unless noted, calls come from the whole dose curve; as a rule, active = well fitted curve in the direction sought with a large enough effect; inconclusive = small, poorly fitted or top-dose-only effect, or another doubt; inactive = no such curve, though single readings can be large; an effect the other way counts as inactive or inconclusive. Unless noted, % is set by controls: 0 for no effect and ±100 for the full control effect.

SMILES	PGK inhibitor	Tb PFK inh	Pin1 inhibitor	PI5P4Ka inh	PI4K2A block	ADP-Glo interf
COc1ccc(C(=O)NC(CCSC)C(=O)N2CCCCCC2)cc1 (stereo not given)	9%	-2%	-3%	-76*	-1	-1%
C=CCN1C(=O)[C@@H](CC(=O)N2CCN(C(=O)C3CC3)CC2)[C@]2(C(=O)OC)CCCCC=C12	.	.	.	.	5	.
CCN(CC(=O)Nc1ccc(NC(C)=O)cc1)Cc1c(O)ccc2cc(Br)ccc12	2%	1%	-19%	-71*	4	-5%
CCCCN(C)C(=O)c1cn(C(C)c2ccccc2)nn1 (stereo not given)	.	.	.	.	-4	.
O=C1C=CC(=Nc2cccc3c2C(=O)c2ccccc2-3)O1	-8%	.	?	-6	-19	.
N#Cc1ccccc1OCc1cn(CC(=O)c2ccc(O)cc2)nn1	i	.	-11%	-58*	?	-11%
CCN1CCN(c2cc(N3CCN(C(=O)c4ccco4)CC3)c3c4c(onc24)-c2ccccc2C3=O)CC1	-12%	-24%	?	-16	-23	.
CCCC[C@H]1C2CC(OC(=O)Nc3cccc(F)c3)C(C2)[C@H]2CCCCN21 (stereo not given in full)	.	.	.	.	6	.
O=C(CSc1nnc(-c2ccco2)n1-c1ccc(Cl)cc1)Nc1ccc(S(=O)(=O)Nc2nccs2)cc1	.	.	.	.	-6	.
CNc1nc2cc([N+](=O)[O-])c([N+](=O)[O-])cc2nc1NC	-7%	2%	2%	-1	-7	.
Cc1cc(NC(=O)c2cc(S(=O)(=O)N3CCCCC3)ccc2C)no1	-8%	?	?	-54*	-13	-8%
N/C(=N\OC(=O)c1cccc([N+](=O)[O-])c1)c1ccccn1	-3%	2%	-3%	-7	2	.
Cc1ccc(C)c2[nH]c(=O)c(CCNC(=O)c3ccc(S(=O)(=O)N4CCOCC4)cc3)cc12	-10%	3%	5%	-57*	2	-7%
COc1ccc2c(c1)Oc1ncn(CCN3CCOCC3)c(=N)c1C2c1ccc(OC)c(OC)c1 (stereo not given)	.	.	-5%	.	.	.
CCC(=O)c1ccc(OCC(=O)N2CCN(S(=O)(=O)c3ccc(Cl)s3)CC2)cc1	-1%	-2%	1%	-54*	-8	-11%
Nc1c(C=C2C=CC(=O)C=C2)c(=O)nc2sc(CC(=O)N3CCOCC3)nn12	-5%	1%	9%	-22	-7	.
COc1cccc(CNC(=O)COC(=O)c2c(C)nn(-c3ccccc3)c2Cl)c1	-5%	-4%	3%	-59*	-15	6%
C[C@H]1CN=C(Nc2ccccc2)N1CCCC1CCCCC1	-9%	0%	-3%	0	-2	-5%
O=C(/C=C/c1ccco1)Nc1ccccc1C(=O)Nc1cccc(C(=O)O)c1	-4%	1%	?	-8	3	.
CN1OC[C@@H]2CN3C(=O)N(c4cccc5ccccc45)c4ccccc4[C@@H]3C[C@@H]21	.	.	.	-53*	-4	1%
O=C(NCc1ccc(F)cc1)n1cc(P(=S)(c2ccccc2)c2ccccc2)c2ccccc21	.	.	1%	.	.	.
CNc1ncnc(Sc2nc(N)nc3nc[nH]c23)c1[N+](=O)[O-]	-2%	.	4%	-23	-5	.
CCN(CC)CCCCCC(=O)Nc1ccccc1C(=O)Nc1ccccc1	-7%	-4%	4%	-19	0	-4%
COc1ccc(-c2ccc3ncnc(NCc4cccs4)c3c2)cc1	.	.	3%	.	.	.
C=CCNC(=O)COC(=O)c1c2c(nc3ccccc13)CCC2	-10%	-11%	?	-75*	-15	-4%
SMILES	PGK inhibitor	Tb PFK inh	Pin1 inhibitor	PI5P4Ka inh	PI4K2A block	ADP-Glo interf
C/C=C(/C(=C/C)c1ccc(OC(C)=O)cc1)c1ccc(OC(C)=O)cc1	.	.	.	.	-1	.
COc1ccc(Br)cc1C(=O)Nc1cccc(NC(=O)c2ccco2)c1	i	-2%	2%	8	-7	-8%
O=c1oc2ccccc2cc1-c1csc(Nc2nc3c(F)cccc3s2)n1	0%	0%	63%	-55*	-1	-5%
Cc1ccccc1CN1CCCCC(NC(=O)c2cccc(F)c2)C1=O (stereo not given)	.	.	.	.	1	.
CCOc1ccccc1NC(=O)c1c(NC(=O)CCC(=O)O)sc2c1CCCCC2	-6%	1%	-14%	-10	1	0%
Cc1ccnc2nc(C(=O)OCC(=O)NC3CCCC(C)C3C)nn12 (stereo not given)	8%	2%	1%	-11	-14	-9%
COC(=O)c1c(NS(=O)(=O)Cc2ccccc2)sc2c1CCCC2	i	-5%	0%	.	-2	.
Cc1sc(NC(=O)c2sc3nc4c(C)cccc4cc3c2N)c(C#N)c1C	-1%	-6%	?	-63*	-1	-6%
COc1cc(Cn2c3ccc(NC(=O)CCc4ccccc4)cc3c(=O)n2C)ccc1F	.	.	.	-64*	-3	-2%
Cc1noc(C)c1C(=O)Nc1ccc(-n2ccc(C(F)(F)F)n2)cc1	-20%	8%	?	?	-3	4%
CCCCC1=CC2=CC(=O)C(C)(OC(=O)CC)C(=O)C2=CN1c1cccc(C#N)c1 (stereo not given)	0%	.	?	-2	-15	.
COc1ccc2cc(C=O)ccc2c1	.	.	.	.	-3	.
CCOc1ccc(-n2ccc(=O)c(C(=O)Nc3ccc(S(=O)(=O)Nc4nccs4)cc3)n2)cc1	-4%	-11%	?	?	-6	.
CCOc1ccccc1NC(=O)c1c(NC(=O)Cc2ccccc2)sc2c1CCCC2	0%	.	3%	.	1	.
O=C(O)c1ccccc1SC1=NS(=O)(=O)c2ccccc21	.	.	-15%	.	.	.
